{"source": "PubChem BioAssay (EPA / NIEHS)", "note": "Active and inactive are the calls of the source. How the source made its calls: active means hit-call score of the fitted dose curve at least 0.9, where 1 is the maximum; inactive means score below 0.9.", "data": [{"assay": "CCTE_Shafer_MEA_acute_per_network_burst_spike_number_mean: CCTE's Neural Acute Assay for Average Number of Spikes in a Network Burst, Shafer Lab (AID 2284019)", "description": "CCTE_Shafer_MEA_acute assay is conducted using Axion Biosystems 48 well microelectrode array (MEA) plates and Maestro recording system. Each well of the MEA plate contains a grid of 16 microelectrodes embedded in the culture surface. Electrically active cells, such as neurons, can be cultured over the electrodes, and electrical activity in these cells can be recorded extracellularly. The spontaneous firing of neurons is captured from each electrode on a microsecond timescale providing both temporally and spatially precise data. […] The CCTE_Shafer_MEA_acute assay uses primary cultures of rat cortical neurons. As these cultures mature over time, neural networks develop functional activity and form cohesive networks in which electrical activity can be highly coordinated. Baseline 40-minute recordings are made on days post-plating 13 or 15, followed by a secondary 40-minute recording after chemical exposure.CCTE_Shafer_MEA_acute_per_network_burst_spike_number_mean is a component of the CCTE_Shafer_MEA_acute assay. It measures the average number of spikes (action potential firings) in a network burst (temporally-clustered group of spikes across multiple electrodes) as the total number of spikes in a network burst divided by the number of network bursts during a recording in a microelectrode array (MEA) using Axion Biosystems Maestro 768 channel amplifier with the AxIS adaptive spike detector. The recordings before and after chemical treatment are used to calculate a percent change in the mean number of spikes in a network burst in each well.Data from the assay component CCTE_Shafer_MEA_acute_per_network_burst_spike_number_mean was analyzed into 1 assay endpoint. This assay endpoint, CCTE_Shafer_MEA_acute_per_network_burst_spike_number_mean, was analyzed in the negative analysis fitting direction relative to DMSO as the negative control and baseline of activity. Using a type of functional reporter, gain or loss-of-signal activity can be used to understand electrical activity.\nSpontaneous activity in the cortical cultures was recorded using an Axion Biosystems Maestro 768 channel amplifier and Axion Integrated Studios (AxIS) v1.8 (or later) software. The amplifier recorded from all channels simultaneously (gain = 1200 x; sampling rate = 12.5 kHz/channel): raw signals were filtered with a Butterworth band-pass filter (300-5000 Hz), which filters out slower local field potentials leaving only fast potentials, i.e., \"spikes\", arising from extracellular currents associated with action potentials (Pine 2006; Wheeler and Nam 2011). On-line spike detection of filtered signals was conducted with the AxIS adaptive spike detector, using a threshold of 8x the root mean squared (rms) noise on each channel. Any electrodes with rms noise levels greater than 5 uV were grounded (e.g., no data were recorded). Once grounded, an electrode was grounded for the duration of the experiment. All recordings were conducted at 37 C. Wells were deemed usable if on the day of the exposure >/= 10 electrodes were active (defined as >/= 5 spikes/min). On DIV 13 or 15, a minimum of three wells from one cortical culture preparation were treated with each compound (0.03-40 uM). Prior to recording baseline activity, each mwMEA plate was placed in the Maestro at 37 C and allowed to sit for 20 min while firing rates stabilized. Baseline activity (40 min) was recorded before the addition of each compound. An additional 40 min of spontaneous activity was recorded in the presence of each compound. Changes in network parameters relative to baseline were assessed following compound treatment.", "values": [{"smiles": "CN1C(=O)N(C)C(O)C1O", "note": "(stereo unspecified)", "outcome": "inactive"}, {"smiles": "O=C(c1ccc(O)cc1)c1ccc(O)cc1O", "outcome": "inactive"}, {"smiles": "Nc1ncn([C@@H]2O[C@H](CO)[C@@H](O)[C@H]2O)c(=O)n1", "AC50": "992 nM (active)"}, {"smiles": "C=C[Si](OC(C)=O)(OC(C)=O)OC(C)=O", "outcome": "inactive"}, {"smiles": "O=C1CCCN1CCO", "outcome": "inactive"}, {"smiles": "CCO[Si](C)(OCC)OCC", "outcome": "inactive"}, {"smiles": "CO[Si](OC)(OC)c1ccccc1", "outcome": "inactive"}, {"smiles": "CCCCC(CC)COCC1CO1", "note": "(stereo unspecified)", "outcome": "inactive"}, {"smiles": "Nc1ccc(N)c(Cl)c1", "outcome": "inactive"}, {"smiles": "CCOC(=O)c1ccccc1C(=C1C=C(Br)C(=O)C(Br)=C1)c1cc(Br)c(O)c(Br)c1", "outcome": "inactive"}, {"smiles": "CCCCC(CC)COC(=O)c1ccccc1O", "note": "(stereo unspecified)", "outcome": "inactive"}]}]}
